Experimental data reported in PubChem BioAssay.
Unmarked numbers belong to inactive results. The rule behind the calls is not given here.

biological target: L-lactate dehydrogenase (Plasmodium falciparum (isolate CDC / Honduras)) (UniProt Q27743); test: PfLDH activity inhibition – cell lysate, 3D7 strain, counter-screen for P. falciparum growth inhibition project (AID 2304);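 note: 0% = vehicle and 100% = reference inhibitor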; conditions: P. falciparum 3D7 crude extract, LDH APAD/NBT absorbance; at 2 µM; stronger effect = higher value
Sequence (Q27743 whole entry, looked up): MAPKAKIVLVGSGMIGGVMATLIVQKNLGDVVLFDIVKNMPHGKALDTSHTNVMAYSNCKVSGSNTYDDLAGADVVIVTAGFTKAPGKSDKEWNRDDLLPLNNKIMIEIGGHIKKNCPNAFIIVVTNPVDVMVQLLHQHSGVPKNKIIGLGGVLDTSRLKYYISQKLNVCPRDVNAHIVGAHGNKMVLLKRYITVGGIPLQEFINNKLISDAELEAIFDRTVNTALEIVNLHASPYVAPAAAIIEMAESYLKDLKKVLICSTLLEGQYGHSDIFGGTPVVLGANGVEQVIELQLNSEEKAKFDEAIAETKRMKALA

| SMILES | inhibition |
| --- | --- |
| COc1ccc2nccc([C@@H](O)CN3CCC(NCc4cc5ccccc5o4)CC3)c2c1 | 4% |
| Oc1ccc(-c2cncc(NCc3ccc(F)c(F)c3)c2)cc1 | -3% |
| Cc1cc(C(=O)Nc2ccc3c(ccn3C3CCCN(Cc4ccc(C(F)(F)F)cc4F)CC3)c2)no1 (centres undefined) | -1% |
| O=C(Nc1nc(-c2ccccn2)cs1)c1ccc(S(=O)(=O)N2CCc3ccccc32)cc1 | 2% |
| Cc1cc(NC2CCCC2)nc(Nc2ccccc2F)n1 | -2% |
| COc1ccc2nccc([C@@H](O)CN3CCC(NCCOc4cc(F)cc(F)c4)CC3)c2c1 | -3% |
| CN1CCCN(Cc2cccc(-c3cccc(NS(=O)(=O)c4cccc5cccnc45)c3)c2)CC1 | -6% |
| Cc1nc(-c2cccc(Nc3nccc(NCC(O)c4ccccc4C)n3)c2)cs1 (centres undefined) | -2% |
| N#Cc1cccc(Nc2nccc(NCC(O)c3ccccc3C(F)(F)F)n2)c1 (centres undefined) | 3% |
| CCCCNCc1ccc(-c2nc(CN(Cc3ccc(Cl)c(Cl)c3)C(=O)CN(C)C)cs2)cc1 | 7% |
| COc1cc2nc(NCC3CCN(c4nc(N)c5cc(OC)c(OC)cc5n4)CC3)nc(N)c2cc1OC | -2% |
| CN1CCC(NCc2ccc(-c3ccc(S(=O)(=O)NCc4ccccc4)c(F)c3)cc2)CC1 | -3% |
| O=C(Nc1cccc(-c2csc(-c3ccccc3)n2)c1)c1cccs1 | 2% |
| CC(C)(C)Nc1cc(C2CC2)nc(-c2ccccn2)n1 | -1% |
| CCOc1ccc(C=CC(=O)Nc2ccc3nc(N4CCOCC4)cc(C)c3c2)cc1OC | 5% |
| COC(=O)c1cccc(OCCNC2CCN(C[C@H](O)c3ccnc4ccc(OC)cc34)CC2)c1 | -10% |
| Cc1noc(C)c1-c1cccc(CNCc2ccc(-c3ccc(-c4nc5ccccc5[nH]4)s3)cc2)c1 | -6% |
| N=C(N)CCN(Cc1ccc(Cl)cc1)c1ccc(Cl)cc1 | 5% |
| COc1ccc2c(NN=Cc3ccccc3F)ccnc2c1 | 0% |
| FC(F)(F)c1ccc2nc(-c3ccc(-c4cccc(CNCc5ccccc5)c4)s3)[nH]c2c1 | -5% |

| SMILES | inhibition |
| --- | --- |
| O=[N+]([O-])c1cc(C(c2ccc(O)c([N+](=O)[O-])c2)C(Cl)(Cl)Cl)ccc1O | 3% |
| N#Cc1ccc2c(c1)CCN(CCC1CCC(NC(=O)/C=C/c3cnc4ccccc4c3)CC1)CC2 (centres undefined) | -1% |
| Cn1c(NC(=O)C2CCC(CNC(=O)c3ccc(O)c(-c4cccc([N+](=O)[O-])c4)c3)CC2)nc2ccccc21 (centres undefined) | -5% |
| Fc1cccc(CNc2ncc(-c3ccsc3)c(-c3nccs3)n2)c1 | 0% |
| Cc1cc(N[C@@H](CC(C)C)C(=O)NCc2cccc(F)c2)nc(Nc2ccccc2)n1 | 2% |
| CCc1sc(N2CCN(C)CC2)nc1C(=O)NCCc1ccc(Cl)c(Cl)c1 | 5% |
| COc1cc2nc(N3CCC(CCCC4CCNCC4)CC3)nc(NCc3ccccn3)c2cc1OC | 3% |
| O=C(NC1CCN(Cc2ccccc2O)C1)c1ccc(Cl)c(Cl)c1 (centres undefined) | -1% |
| CNC(=O)/C=C/c1cc(NC(=O)Nc2cc(C)nc3c(F)cccc23)ccc1OC | 2% |
| CCc1ccc(NC(=O)c2ccc(CN3CCCN(Cc4cccc(O)c4)CC3)cc2)cc1 | 0% |
| CC(C)c1sc(-c2ccc(C(C)(C)C)cc2)nc1C(=O)NCCCN1CCCC1=O | 1% |
| NC(N)=Nc1nc(-c2cccc(NC(=O)Cc3ccccc3)c2)cs1 | -8% |
| O=C(NCCc1ccccc1)N(Cc1ccccc1-c1cccc(CNCc2ccc3c(c2)OCO3)c1)C1CCN(Cc2ccccc2)CC1 | 5% |
| CC(Oc1ccc(Cl)cc1)C(=O)N(C)C1CCN(CCCCCNC(=O)/C=C/c2ccc(Cl)c(Cl)c2)CC1 (centres undefined) | -2% |
| CCOc1cc(C)ccc1C1CCN(CCCCNC(=O)c2cccc(-c3ccc(C(F)(F)F)cc3)c2)CC1 | 2% |
| c1ccc(CNc2nc(NCCc3cnc[nH]3)nc(N3CCCC4CCCCC43)n2)cc1 (centres undefined) | -3% |
| Cc1cc(NC(=O)c2ccsc2)ccc1OC1CCN(Cc2ccc(F)cc2)CC1 | -2% |
| N=c1n(CCN2CCCCC2)c2ccccc2n1CC(O)c1cccc(Br)c1 (centres undefined) | -1% |
| COc1cccc(C(=O)NCCOc2ccccc2)c1Oc1ccccc1 | -4% |
